Source: PubChem BioAssay
In the library only some 4.8% were active in any assay of this set; here they are far more common.
Calb FLC: C. albicans growth modulation with fluconazole. C. albicans CaCi-2 (fluconazole-resistant clinical isolate) + fluconazole, Alamar Blue growth, 48 h. growth inhibition, % (concentration not given with the values). hit rate 0.57% among 300,000;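 active = growth inhibition above about 58% in most replicates, limit read from the data, passing the limit was not always enough; inconclusive = exactly half the replicates above a set limit; inactive = most replicates below a set limit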;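 note: all wells also contain fluconazole at 8 µg/ml as a sub-toxic cotreatment; 0% = median of DMSO wells and 100% = median of geldanamycin control wells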
Mdm2 MdmX PPI: disrupts the human Mdm2-MdmX interaction; O15151+Q00987; SaOS-2 split-luciferase Mdm2/MdmX complementation, luminescence; inhibition, % at 8 µM; hit rate 3% among 330,000; AID 485346;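 active = inhibition of at least 50% at 8 µM in the primary screen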
CSC inhib: cancer stem cell inhibition; hit rate 1.1% among 300,000; inhibition, % at 7.5 µM; cancer stem cell-like cells viability, luminescence; in the data active = inhibition above about 75%; inconclusive = no clear call, values can overlap the other calls; tested in HMLE shEcad cells
Beta cell apopt: beta cell apoptosis inhibition; INS-1E cytokine-induced death, ATP luminescence, 48 h; percent of positive-control rescue, neutral wells zero; protection from apoptosis, % (test concentration not listed); hit rate 0.8% among 300,000; AID 435005;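 active = Every replicate reaches about 75%, or at least half do and their mean reaches it too, limit read from the data; inconclusive = At least half of replicates reach the limit but their mean does not; inactive = Under half of replicates reach the limit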;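 note: 0% = cytokine-treated negative control wells and 100% = positive control rescue; higher means more ATP so stronger rescue from cytokine killing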
MPTP inh: blocks calcium-induced mitochondrial swelling | isolated mouse mitochondria, Ca2+ swelling absorbance, 30 min | inhibition, % at 10 µM | hit rate 1.4% among 360,000;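 active = inhibition of 50% or more, scaled per plate between neutral and stimulator controls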;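 note: 0% = DMSO wells given calcium and 100% = 1 mM EGTA wells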
* marks the source's active call; other numbers are inactive results.

`COc1cnc(-c2ccccn2)nc1Oc1ccc(Cl)cc1` gave Calb FLC -13, Mdm2 MdmX PPI 17, CSC inhib 17, Beta cell apopt 8 and MPTP inh -1.
`Cc1ccc(C(=O)CC(=O)COc2ccc(Cl)cc2)cc1` gave Calb FLC 114*, Mdm2 MdmX PPI 7, CSC inhib 5, Beta cell apopt -2 and MPTP inh -1.
Screening Cc1cc(C)n(-c2nc(NCC(C)O)c3c4c(sc3n2)CCCC4)n1 (stereo unspecified) returned Calb FLC 2, Mdm2 MdmX PPI 16, CSC inhib -1, Beta cell apopt 57 and MPTP inh 0.
Screening Cn1cccc1-c1nc2ccccc2n1Cc1ccccc1 returned Calb FLC 0, Mdm2 MdmX PPI -9, CSC inhib 88*, Beta cell apopt -4 and MPTP inh -1.
CC(C)(C)NC(=O)C1(C)CCC(=O)N1CC(F)(F)F (stereo unspecified) was read as MPTP inh 0.
COc1ccc(CNCC(O)COc2ccc(C(C)(C)c3ccccc3)cc2)cc1 (stereo unspecified) was read as Calb FLC 8, Mdm2 MdmX PPI 38, CSC inhib 109*, Beta cell apopt 15 and MPTP inh 6.
CC(C)(C)c1ccc(-n2ncc3c2CCCC3NC(=O)C2(C(N)=O)CC2)cc1 (stereo unspecified) was read as Calb FLC -9, Mdm2 MdmX PPI 15, CSC inhib 20, Beta cell apopt 78* and MPTP inh 49.
For CCCc1c(-c2ccc(F)cc2F)ncn1Cc1ccccc1OC the results were MPTP inh -1.
CC(=O)Nc1cc(NC(C)=O)cc(C(=O)OC(C)C(=O)Nc2ccc(S(=O)(=O)N3CCCC3)cc2)c1 (stereo unspecified) was read as Calb FLC -3, Mdm2 MdmX PPI 29, CSC inhib -9, Beta cell apopt 5 and MPTP inh -2.
Screening O=C(Cc1ccccc1F)Nc1ccc(SC(F)F)cc1 returned Calb FLC -15, Mdm2 MdmX PPI -109, CSC inhib 25, Beta cell apopt 3 and MPTP inh 11.
CCN(CC)CCCN(C(=O)c1ccccc1C)c1nc(-c2ccc(OC)cc2)cs1 was read as Calb FLC 6, Mdm2 MdmX PPI 30, CSC inhib -2, Beta cell apopt 3 and MPTP inh 1.
`CCCCCCCCN1C(=O)[C@H](CC(=O)N2CCCCC2)C[C@@]2(C(=O)OC)CC(C)(C)CC=C12` gave MPTP inh 1.
Screening COc1ccc(OC)c(C(O)c2ncc(-c3ccc(C(F)(F)F)cc3)[nH]2)c1 (stereo unspecified) returned MPTP inh 0.
Cc1ccc(O)c(/C=N/NC(=O)c2[nH]ncc2Br)c1 was read as Calb FLC -6, Mdm2 MdmX PPI -19, CSC inhib 17, Beta cell apopt 84* and MPTP inh 0.
Cc1ccc(/C=N/Nc2cc(C)nc(NCc3ccccc3)n2)cc1 was read as Calb FLC -13, Mdm2 MdmX PPI 47, CSC inhib 97*, Beta cell apopt 28 and MPTP inh 42.
Screening CCCCCCCOc1ccc(OC(=O)c2cccnc2)cc1 returned Calb FLC -22, Mdm2 MdmX PPI 26, CSC inhib 96*, Beta cell apopt 2 and MPTP inh 4.
For Cc1cccc(CC(=O)Nc2ccc(C(=O)N3CCOCC3)cc2)c1 the results were Calb FLC -12, Mdm2 MdmX PPI 16, CSC inhib -16, Beta cell apopt -5 and MPTP inh -1.
COc1cc(NC(=O)N2CCc3nc(NCc4cccc(Oc5ccccc5)c4)ncc3C2)cc(OC)c1OC was read as MPTP inh 2.
`COc1cc(C(=O)Nc2ccccn2)cc(OC)c1OC` gave Calb FLC 1, Mdm2 MdmX PPI 14, CSC inhib -4, Beta cell apopt 0 and MPTP inh -2.
Screening CCNC(=O)C1(C)CCN(C(=O)c2cccc(Cl)c2)C1 (stereo unspecified) returned MPTP inh 0.
Cc1c2ccccc2nc2ccccc12 was read as Calb FLC 1, Mdm2 MdmX PPI 27, CSC inhib 17, Beta cell apopt -11 and MPTP inh 9.
For COc1ccc(CN(C)CC(=O)Nc2cc3oc4ccccc4c3cc2OC)c(OC)c1 the results were Calb FLC 6, Mdm2 MdmX PPI 25, CSC inhib 84*, Beta cell apopt 6 and MPTP inh 2.
`O=[N+]([O-])c1ccc(N2CCN(C(=S)NCc3ccc(Cl)cc3)CC2)cc1` gave Calb FLC -5, Mdm2 MdmX PPI 21, CSC inhib 6, Beta cell apopt 96* and MPTP inh 30.
`CCc1ccc(S(=O)(=O)Nc2cc(SCC(=O)O)c(O)c3ccccc23)cc1` gave Calb FLC 8, Mdm2 MdmX PPI 20, CSC inhib 114*, Beta cell apopt -22 and MPTP inh -2.
For Cc1ccccc1-n1nnnc1SCC(N)=O the results were Calb FLC 2, Mdm2 MdmX PPI -7, CSC inhib -14, Beta cell apopt -8 and MPTP inh -2.
For Clc1ccccc1Nc1nc(-c2ccncc2)nc2ccccc12 the results were Calb FLC -3, Mdm2 MdmX PPI 40, CSC inhib 23, Beta cell apopt 1 and MPTP inh -1.
Cc1ccc([N+](=O)[O-])cc1NC(=O)CSc1nnc(C)n1CC1CCCO1 (stereo unspecified) was read as Calb FLC -9, Mdm2 MdmX PPI 6, Beta cell apopt 5 and MPTP inh -2.
`Cc1cc(C(=O)N/N=C/c2cc(Br)cc(Br)c2OC(=O)c2ccccc2)n[nH]1` gave Calb FLC 36, Mdm2 MdmX PPI 48 and Beta cell apopt 94*.
For OC(CNCCc1ccc(C(F)(F)F)cc1)COc1cccc2ccccc12 (stereo unspecified) the results were Calb FLC -7, Mdm2 MdmX PPI 42, CSC inhib 96*, Beta cell apopt 69 and MPTP inh 1.
COc1ccccc1/C=C/CN1CCC(n2nccc2NC(=O)C2CC2)CC1 was read as Calb FLC 7, Mdm2 MdmX PPI 16, CSC inhib -1, Beta cell apopt 1 and MPTP inh 1.
`C#CCn1cc(CNC[C@H]2O[C@@H](n3cnc4c(=O)[nH]c(N)nc43)[C@H](O)[C@@H]2O)c2ccccc21` gave MPTP inh 1.
For Cc1cc(C)c(OCCCCN2CCC(C)CC2)c(Br)c1 the results were Calb FLC -21, Mdm2 MdmX PPI -15, CSC inhib 82*, Beta cell apopt 10 and MPTP inh 4.
For CC1CCCCC1NC(=S)NC(=O)c1sc2ccccc2c1Cl (stereo unspecified) the results were Calb FLC -22, Mdm2 MdmX PPI 9, CSC inhib 0, Beta cell apopt -2 and MPTP inh 11.
Screening O=C(NCc1ccccn1)c1ccc2c(=O)n3nc(Nc4ccccc4)sc3nc2c1 returned Calb FLC 11, Mdm2 MdmX PPI 21, CSC inhib 29, Beta cell apopt 7 and MPTP inh 0.
Screening O=C(Nc1nnc([C@H]2C[C@H](O)[C@@H](CO)O2)s1)c1ccc(Oc2ccccc2)cc1 returned MPTP inh 0.
O=C(CC(=O)c1cccc([N+](=O)[O-])c1)Nc1ccccc1Cl was read as Calb FLC 103*, Mdm2 MdmX PPI 1, CSC inhib -6, Beta cell apopt 1 and MPTP inh 20.
